Measurements as given in ChEMBL document CHEMBL3988442, “University of Dundee, Small-Polar-MMV Screening Library” (2021).
Hit rate of the full screen: of about 48,000 compounds, about 13,000 (27%) showed an effect of 50% or more. The list shows a part of the results.

tested on: Wolbachia pipientis; assay: Anti-Wolbachia Cell-Based Screen; assay type: functional; parameters: scale not given: in the data most compounds retested in dose-response had high values; conditions: 5 µM

| SMILES | Percent Effect [%] |
| --- | --- |
| Cc1nn(C(=O)c2cccnc2)c(C)c1C | 108.2 |
| COCCC1(CNC(=O)NCC2CCC2)CCC1 | -13.86 |
| CC(NC(N)=O)C(=O)NCc1cc(Br)ccc1F (stereo not given) | 3.265 |
| CN(CC1(CO)CCCC1)C(=O)c1cc(COc2ccccc2F)[nH]n1 | 101.7 |
| Cn1cc(CN2CCCn3cnc(COCC4CC4)c3C2)cn1 | -7.099 |
| CC(C)Cc1cc(C(=O)N2CCC(Cc3cnn(C)c3)C2)cc(O)n1 (stereo not given) | 0.7528 |
| CS(=O)(=O)NCc1cn2c(n1)CN(Cc1cccnc1)CC2.O=C(O)C(F)(F)F.O=C(O)C(F)(F)F | 116.6 |
| CCOCC(=O)N1CCC(c2nccn2CC2CC2)CC1 | 4.34 |
| CC(C(=O)N1CCOCC1)N1CCc2cncnc2C1 (stereo not given) | 24.13 |
| Cc1cnc(NC2CCN(CC(=O)Nc3ccccc3)CC2)nc1C | 3.522 |
| Cc1cnn(C2CN(CC(=O)NCC3(c4ccccc4)CCC3)C2)c1 | -4.16 |
| CC(=O)Nc1cccc(CN2CCN(C3=NCC(C)(C)S3)CC2)c1 | 100.4 |
| O=C(C1CC(F)(F)C1)N1C[C@@H]2CN(Cc3ccoc3)CCO[C@@H]2C1 | 97.76 |
| COc1ccc2[nH]nc(CN3CCN(Cc4cccc(F)c4)CC3)c2c1 | -9.903 |
| COc1ccccc1C(C)N1CCN(S(=O)(=O)N(C)C)CC1 (stereo not given) | -4.471 |
| CC(C)OCc1ncn2c1CN(Cc1ccoc1)CCC2.O=C(O)C(F)(F)F | -8.556 |
| CC(C)c1noc(CN2CCN(C(=O)c3cc(Cl)ccc3F)CC2)n1 | 113.5 |
| FC1(F)CCN(Cc2cccnc2)CC12CCN(c1cnccn1)C2.O=C(O)C(F)(F)F.O=C(O)C(F)(F)F.O=C(O)C(F)(F)F (stereo not given) | 109.7 |
| Cc1cscc1C(=O)NC1CC(=O)N(C(C)C)C1=O (stereo not given) | -19.94 |
| O=C(O)C(F)(F)F.O=C(O)C(F)(F)F.O=C(O)[C@]12CCCN(Cc3ccncc3)C[C@H]1CN(c1ncccn1)C2 | 1.194 |
| CN(C)C(=O)C(C)(C)c1ccc2c(c1)OCCO2 | -10.01 |
| COCc1nc(CNc2cccc(-c3csc(C)n3)c2)cs1 | -8.53 |

| SMILES | Percent Effect [%] |
| --- | --- |
| Cc1noc(C)c1C(=O)N1C[C@H]2CCC[C@@]2(COc2ccccn2)C1.O=C(O)C(F)(F)F | -9.504 |
| COCC(=O)N1CCCCC1c1nc(CN(C)C(C)=O)cc(N(C)C)n1 (stereo not given) | 103.1 |
| Cc1ccc(NC(=O)Nc2cnc(N3CCN(C)CC3)nc2)c(Cl)c1 | -7.625 |
| CCC(C)(NCC(=O)OC)c1nccs1 (stereo not given) | -7.626 |
| O=C(NC[C@H]1OC[C@@H](NC2CCC2)[C@@H]1O)Nc1ccccc1 | 27.93 |
| CCOC(=O)N1CCN(c2nc(N)c3ccccc3n2)CC1.Cl | 10.93 |
| Cc1cc(NC(=O)NCc2ccccc2OC(F)F)n(C)n1 | 8.208 |
| CN(C)C(=O)c1ccc2c(c1)N(C)C(CC(=O)NCc1ncc[nH]1)CO2 (stereo not given) | -21.18 |
| CC(C)N1CCc2onc(Cn3cccc3)c2C1.O=C(O)C(F)(F)F | -0.5475 |
| CN(CCCO)c1nc(-c2ccc(C(N)=O)cc2)nc2c1CCNC2 | 101.5 |
| Cc1cc(C)n(CC2CN(CC(=O)Nc3c(C)n[nH]c3C)CCO2)n1 (stereo not given) | -5.671 |
| CN(C)c1ccc(CC2CCN(c3cnccn3)C2)nn1 (stereo not given) | 129.7 |
| COCCCNS(=O)(=O)c1cc(C)sc1C | 1.598 |
| COC(=O)CCN(CC1CCCO1)C(=O)CCc1ccc(OC)cc1 (stereo not given) | -1.307 |
| CNCCN1C(=O)CC[C@H]2CN(c3cnc4ccccc4n3)CC[C@H]21 | -7.782 |
| O=C(O)C(F)(F)F.c1cnc(N2CC3(CCN(CC4CCOC4)CC3)c3ccccc32)nc1 (stereo not given) | -15.18 |
| CCCc1noc(CNc2ccc(C(=O)N3CCCC3)cc2C)n1 | 101 |
| CCCn1ncc(C(=O)N2CCN(C3CCCC3)CC2)c1C | 4.008 |
| Cc1occc1C(=O)N1CC[C@H]2C[C@@H](c3nnc(C4CC4)o3)O[C@@H]2C1 | 109 |
| CC(C)NC(=O)N1C[C@H](OCc2cccnc2)[C@H]2COC[C@H]21.O=C(O)C(F)(F)F | 112.7 |
| CC(C)c1cc(C(=O)N2CCCC2c2nc(-c3ccccc3)no2)[nH]n1 (stereo not given) | -1.356 |
| COCc1noc(Cn2c(C)cc(C(F)(F)F)cc2=O)n1 | 123.4 |

| SMILES | Percent Effect [%] |
| --- | --- |
| Cc1c[nH]c(CN2CCN(C)C3(CCC(=O)N(CC4CC4)CC3)C2)n1 (stereo not given) | -1.954 |
| CC(C)Cc1ccc(C(=O)Cn2cnnc2[S+](C)[O-])cc1 (stereo not given) | 22.36 |
| O=C(NCc1cccnc1)c1cn(CCc2ccccc2)nn1 | 77.17 |
| Cc1ccc(C(=O)NCC(C)Cn2cccn2)c(=O)[nH]1 (stereo not given) | -11.2 |
| O=C(N[C@@H]1CN(Cc2cccs2)[C@@H]2CCCO[C@@H]21)c1cscn1.O=C(O)C(F)(F)F | 6.119 |
| CCS(=O)(=O)N1CCc2c(nc(C3CCCN3)nc2NC)C1.Cl (stereo not given) | 89.89 |
| N#CCCn1cnc2c(F)cc(Br)cc2c1=O | 102.6 |
| CCOC(=O)c1nc(CN2CCN(C(=O)NC3CCCCC3)CC2)cs1 | 0.1108 |
| Cc1nc(CNC(=O)CC2C(=O)NCCN2CCC(C)C)n[nH]1 (stereo not given) | 13.35 |
| O=C(NCc1cnc2n1CCN(CC1CC1)CC2)C1CCC1 | 16.9 |
| CN(C)C(=O)N1CC[C@H]2[C@H]1CCN2c1nncs1.O=C(O)C(F)(F)F | -1.539 |
| CN(Cc1noc(C2CC2)n1)C1CCN(CCc2cccs2)C1 (stereo not given) | 86.2 |
| CN1C(=O)CC[C@@H]2[C@H]1CCN2S(=O)(=O)c1cccs1 | -22.4 |
| Cc1nn(C)c(C)c1S(=O)(=O)N(CC(N)=O)CC(C)C | 0.7063 |
| Cc1nc(C)n(CC2CCCN(Cc3cccc(C(N)=O)c3)C2)n1 (stereo not given) | 133.9 |
| Cc1ccc2nc(C)c(C)c(C(=O)N3CCS(=O)(=O)CC3)c2c1 | 7.171 |
| O=C(O)C(F)(F)F.O=C(O)C(F)(F)F.c1cc(CN2CC[C@@H]3[C@@H](CO[C@H]3CN3CCOCC3)C2)cs1 | 92.79 |
| CN(Cc1cnn(C)c1)C1CCN(c2cccc(-c3cscn3)c2)CC1 | -7.204 |
| COCC(c1ccccn1)N(C)C(=O)c1cc(-c2ccc(O)cc2)n[nH]1 (stereo not given) | -10.51 |
| N#Cc1cccc(N2CCOCC3(CCCN(C(=O)NC4CC4)C3)C2)c1 (stereo not given) | 10.86 |
| Cc1ccccc1CSc1nc(N)cc(N2C[C@H](O)[C@@H](N(C)C)C2)n1 | -0.3306 |
